Consider four compounds from PubChem BioAssay.

SMILES strings stand for the structures. Inconclusive results are not listed. Activity calls are given as the source filed them.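 The calls were made as follows, unless noted: active = differentiation response of at least 50%, scaled between solvent and reference control, from cells with both markers; inactive = the rest.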

Assay [1] can be described thus: rapamycin-like changes in RPL19A-GFP expression – cell-based, S. cerevisiae, multiplex flow cytometry, primary screen (AID 1862; in the data active = percent of DMSO control GFP below about 86%;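 also: lower values mimic rapamycin by blocking the RPL19A rise seen in DMSO cells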). The conditions noted are these: S. cerevisiae RPL19A-GFP strain, flow cytometry fluorescence, 3 h; at 10 µM; stronger effect = lower value. (In flow cytometry, cells or beads pass a laser one at a time.)
A short description of assay [2]: TOR pathway GLN3 branch reporter MEP2-GFP changes – S. cerevisiae, multiplex flow cytometry, primary screen (AID 1867;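 active = GFP response, as percent of the DMSO control, above the screen-wide mean plus 3 SD, about 139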;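 also: median GFP channel fluorescence of barcode-gated MEP2-GFP cells measured by flow cytometry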). Particulars: S. cerevisiae MEP2-GFP strain, 3 h, at 10 µM, stronger effect = higher value, 100% means same as DMSO wells.
Assay [3] can be described thus: TOR pathway RTG branch CIT2 reporter changes – S. cerevisiae, GFP fusion, multiplex flow cytometry, primary screen (AID 1870;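 active = percent response above a set limit, the screen-wide mean plus 3 SD, cut at about 130% in these data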;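 also: barcoded CIT2-GFP strain pooled with four other GFP strains with rapamycin as positive control; median GFP fluorescence per well over plate mean of DMSO wells so 100% = DMSO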). The conditions noted are these: S. cerevisiae CIT2-GFP expression, 3 h, at 10 µM, stronger effect = higher value.
A short description of assay [4]: TOR pathway LAP4-GFP level changes – S. cerevisiae, multiplex flow cytometry, primary screen (AID 1873;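 active = GFP signal, as percent of the solvent control, above the screen mean plus 3 SD, about 149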). Particulars: S. cerevisiae LAP4-GFP expression, 3 h, at 10 µM, stronger effect = higher value.
Assay [5] can be described thus: yeast AGP1-GFP level changes, GLN3 branch – cell-based, multiplex flow cytometry, S. cerevisiae, primary screen (AID 1887;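 active = GFP signal above the screen-wide mean plus 3 SD, that is over about 124.5% of the solvent control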;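 also: AGP1-GFP fusion strain of S. cerevisiae within a five-strain barcoded multiplex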). Particulars: 3 h, at 10 µM, stronger effect = higher value.
A short description of assay [6]: reduced mouse 2C T cell binding to pMHC/ICAM-1 vesicles – MLPCN validation set, flow cytometry, LFA-1/ICAM-1 modulator project, pilot screen (AID 2523;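 active = response below a set limit, under 55% cells CD8-positive and vesicle-bound, and CD8 cells' 90th-percentile brightness under 279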;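 as to vesicle binding response: mean PE anti-B7-1 fluorescence of CD8+ cells relative to row control; 100% = QL9-loaded vesicles with DMSO vehicle in the same plate row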). The conditions noted are these: 2C mouse CD8+ T cells, at 7 µM, stronger effect = lower value; double positive events: measured here: CD8+/vesicle+ event percentage.
Assay [7] addresses Integrin beta-1 (Homo sapiens) + Integrin alpha-4 (Homo sapiens) (UniProt P13612+P05556). The experiment in a line: alpha4beta1 integrin LIBS antibody binding reduction – U937 cells, HUTS-21 mAb, flow cytometry, validation set, VLA-4 allosteric modulator project, pilot screen (AID 2674;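 active = inhibition above 50%, about 3 SD of the validation set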;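 also: antibody binding induced by the VLA-4 ligand LDV present at three times its Kd; 0% = LDV ligand with antibody and no compound and 100% = antibody without LDV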). Particulars: HUTS-21 LIBS mAb binding, at 6.7 µM, stronger effect = higher value, binding induced by LDV ligand.

Assay [8] in a line: calorie-restriction mimetic ROS inhibitors, yeast – validation compound set, pilot screen (AID 2706;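 active = superoxide response below 65% of plate, a cut near 3 SD across the whole screen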;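 also: yeast exposed to compound for one week at 30 degrees C before staining; 100% = mean of all compound wells on the same plate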). Particulars: S. cerevisiae aging, superoxide DHE fluorescence; at 10 µM; stronger effect = lower value.
Assay [9] addresses Beta-adrenergic receptor kinase 1 (Homo sapiens) (UniProt P25098). Put plainly: GRK2 binders displacing RNA aptamer, biochemical, validation, human GRK2, bead flow cytometry (AID 488806;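 active = aptamer binding inhibition above 30%, about 3 SD of noise from non-fluorescent compounds; inactive = inhibition at or below 30%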). Particulars: bead-bound GRK2, FAM-aptamer displacement, at 10 µM, stronger effect = higher value.
The target of assay [10] is Beta-2 adrenergic receptor (Homo sapiens) (UniProt P07550). The experiment in a line: agonist-induced loss of surface beta2AR – cell-based, FAP fluorogen, flow cytometry, validation set, pilot screen (AID 504459;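 active = percent response above 42, roughly 3 SD of non-fluorescent test compounds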;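 also: agonist-driven loss of surface beta2AR via internalization measured by FAP dye flow cytometry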). The conditions noted are these: Am2.2-beta2AR cells, at 10 µM, stronger effect = higher value.
Assay [11] addresses AP-2 complex subunit beta (Homo sapiens) (UniProt P63010). Put plainly: beta-arrestin/AP2 interaction blockers – biochemical, validation set, GST-AP2 beads, flow cytometry, pilot screen (AID 504541;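 active = inhibition above 54%, about 3 SD of non-fluorescent compounds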;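 also: AP2 carries R879A mutation and is captured from E. coli lysate; bead-bound FITC arrestin peptide fluorescence measuring arrestin peptide binding to AP2; 0% = DMSO wells and 100% = excess unlabeled arrestin peptide control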). Particulars: FITC arrestin peptide, at 10 µM, stronger effect = higher value, AP2 beta2 appendage fragment, R879A mutant.
Assay [12] is described as follows: cytosolic pH regulators acting via V-ATPase – S. cerevisiae, pHLuorin, HTS validation (AID 504600; in the data active = response above about 15%;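 also: plate controls were DMSO for no effect and reference compound for full effect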). The conditions noted are these: V-ATPase proton transport, at 10 µM, stronger effect = higher value.
For assay [13], the system named is anti-desmoglein-3 scFv antibody binding to human DSG3. The experiment in a line: blockers of pathogenic pemphigus antibody–desmoglein-3 binding – biochemical, validation compound set, bead-based, flow cytometry, pilot screen (AID 588368;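 active = binding below the plate cutoff, the plate median minus 3 SD, with a reading above zero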;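 also: signal is the median channel fluorescence of bead-bound GFP antibody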). The conditions noted are these: Protein G beads, DSG3-Fc, scFv-GFP binding, at 10 µM, stronger effect = lower value.
Assay [14] is described as follows: Nile Red efflux blockade in pump-expressing yeast – validation compound set, multiplex, phenotypic, pilot screen (AID 588506;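 active = efflux inhibition above 0.42, the validation set average plus 4 SD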;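 also: Nile Red retained in cells so higher fluorescence means more efflux inhibition; 0 = negative control wells and 1 = enniatin B 25 µM full block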). The conditions noted are these: S. cerevisiae pump-expressing triplex, Nile Red efflux flow cytometry; at 10 µM; stronger effect = higher value; the pumps come from Candida albicans.
Assay [15] addresses ATP-binding cassette sub-family B member 6 (Homo sapiens) (UniProt Q9NP58). The experiment in a line: blockers of ABCB6-driven porphyrin uptake – K562-ABCB6 cells, flow cytometry, validation set, pilot screen (AID 588550;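 active = inhibition above the screen-wide mean plus 3 SD, about 51%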;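 also: 0% = DMSO wells and 100% = benzethonium chloride 70 µM positive control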). The conditions noted are these: K562-ABCB6 porphyrin accumulation, 1 h, at 10 µM, stronger effect = higher value.
Assay [16] can be described thus: AML differentiation inducers, ER-HoxA9 marrow cells – cell-based, GFP/MAC1 double positive, flow cytometry, validation set, primary screen (AID 588685).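 Also: compound exposure lasts four days before antibody staining and flow analysis; 0% = DMSO wells and 100% = 5 µM fulvestrant positive control.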 The conditions noted are these: stronger effect = higher value, normalized: vehicle 0, fulvestrant 100.

Chain of Beta-2 adrenergic receptor (Homo sapiens) (P07550 whole entry, looked up): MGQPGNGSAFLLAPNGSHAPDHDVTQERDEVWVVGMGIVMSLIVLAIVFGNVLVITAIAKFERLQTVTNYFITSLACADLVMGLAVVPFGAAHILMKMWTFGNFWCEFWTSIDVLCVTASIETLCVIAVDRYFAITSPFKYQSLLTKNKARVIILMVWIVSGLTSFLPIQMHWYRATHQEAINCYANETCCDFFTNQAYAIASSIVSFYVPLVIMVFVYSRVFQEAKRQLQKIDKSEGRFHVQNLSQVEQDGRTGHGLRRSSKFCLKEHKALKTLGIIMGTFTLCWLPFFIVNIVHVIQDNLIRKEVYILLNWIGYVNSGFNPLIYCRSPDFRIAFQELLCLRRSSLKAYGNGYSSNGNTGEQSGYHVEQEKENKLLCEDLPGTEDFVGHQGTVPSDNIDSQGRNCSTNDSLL
Chain of AP-2 complex subunit beta (Homo sapiens) (P63010 whole entry, looked up, the tested form may be a part, one chain of several): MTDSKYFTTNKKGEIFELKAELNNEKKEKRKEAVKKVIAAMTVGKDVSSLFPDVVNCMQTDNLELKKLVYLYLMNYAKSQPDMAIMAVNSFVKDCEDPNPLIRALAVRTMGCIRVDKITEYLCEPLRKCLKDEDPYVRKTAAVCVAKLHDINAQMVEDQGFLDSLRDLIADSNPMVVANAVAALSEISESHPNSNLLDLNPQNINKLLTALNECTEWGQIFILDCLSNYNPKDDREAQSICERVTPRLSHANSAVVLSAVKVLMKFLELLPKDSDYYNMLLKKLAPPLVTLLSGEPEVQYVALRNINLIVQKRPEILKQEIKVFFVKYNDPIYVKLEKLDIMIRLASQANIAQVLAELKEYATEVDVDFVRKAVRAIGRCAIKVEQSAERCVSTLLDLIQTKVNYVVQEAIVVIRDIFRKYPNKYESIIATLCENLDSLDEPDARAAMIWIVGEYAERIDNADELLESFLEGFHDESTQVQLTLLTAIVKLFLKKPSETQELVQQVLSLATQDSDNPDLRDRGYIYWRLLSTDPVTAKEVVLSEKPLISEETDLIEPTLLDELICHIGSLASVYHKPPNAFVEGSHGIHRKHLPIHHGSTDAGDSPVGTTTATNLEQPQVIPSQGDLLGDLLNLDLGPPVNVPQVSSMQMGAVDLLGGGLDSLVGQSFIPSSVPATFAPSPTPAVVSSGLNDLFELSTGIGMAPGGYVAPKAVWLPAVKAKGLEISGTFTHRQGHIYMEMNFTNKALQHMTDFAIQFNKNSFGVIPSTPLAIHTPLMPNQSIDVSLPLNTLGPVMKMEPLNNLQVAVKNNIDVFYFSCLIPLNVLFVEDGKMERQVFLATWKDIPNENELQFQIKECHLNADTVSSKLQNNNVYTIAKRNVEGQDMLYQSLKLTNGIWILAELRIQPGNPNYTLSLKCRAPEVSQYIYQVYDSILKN
Chain of ATP-binding cassette sub-family B member 6 (Homo sapiens) (Q9NP58 whole entry, looked up): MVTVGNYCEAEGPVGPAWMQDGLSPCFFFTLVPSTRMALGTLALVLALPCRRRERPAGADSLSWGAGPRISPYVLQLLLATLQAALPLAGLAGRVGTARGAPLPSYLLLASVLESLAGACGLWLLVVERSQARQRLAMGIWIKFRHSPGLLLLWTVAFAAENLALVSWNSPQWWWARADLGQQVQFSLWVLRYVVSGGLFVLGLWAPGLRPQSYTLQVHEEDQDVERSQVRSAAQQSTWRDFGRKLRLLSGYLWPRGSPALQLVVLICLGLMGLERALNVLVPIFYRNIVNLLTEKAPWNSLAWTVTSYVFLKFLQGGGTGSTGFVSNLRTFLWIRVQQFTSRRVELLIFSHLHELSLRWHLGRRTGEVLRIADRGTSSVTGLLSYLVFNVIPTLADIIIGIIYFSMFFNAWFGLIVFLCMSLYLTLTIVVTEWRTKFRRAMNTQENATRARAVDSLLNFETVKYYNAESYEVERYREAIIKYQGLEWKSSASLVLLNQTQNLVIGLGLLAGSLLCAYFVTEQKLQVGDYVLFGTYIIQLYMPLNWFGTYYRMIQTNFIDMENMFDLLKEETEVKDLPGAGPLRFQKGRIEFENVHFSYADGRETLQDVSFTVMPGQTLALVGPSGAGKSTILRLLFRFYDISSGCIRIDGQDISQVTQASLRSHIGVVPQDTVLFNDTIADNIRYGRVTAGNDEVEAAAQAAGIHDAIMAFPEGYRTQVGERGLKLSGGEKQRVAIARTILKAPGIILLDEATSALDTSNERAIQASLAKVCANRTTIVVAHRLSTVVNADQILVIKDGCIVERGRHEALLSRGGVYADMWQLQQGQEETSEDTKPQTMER
Chain of Integrin beta-1 (Homo sapiens) + Integrin alpha-4 (Homo sapiens) (P05556 whole entry, looked up): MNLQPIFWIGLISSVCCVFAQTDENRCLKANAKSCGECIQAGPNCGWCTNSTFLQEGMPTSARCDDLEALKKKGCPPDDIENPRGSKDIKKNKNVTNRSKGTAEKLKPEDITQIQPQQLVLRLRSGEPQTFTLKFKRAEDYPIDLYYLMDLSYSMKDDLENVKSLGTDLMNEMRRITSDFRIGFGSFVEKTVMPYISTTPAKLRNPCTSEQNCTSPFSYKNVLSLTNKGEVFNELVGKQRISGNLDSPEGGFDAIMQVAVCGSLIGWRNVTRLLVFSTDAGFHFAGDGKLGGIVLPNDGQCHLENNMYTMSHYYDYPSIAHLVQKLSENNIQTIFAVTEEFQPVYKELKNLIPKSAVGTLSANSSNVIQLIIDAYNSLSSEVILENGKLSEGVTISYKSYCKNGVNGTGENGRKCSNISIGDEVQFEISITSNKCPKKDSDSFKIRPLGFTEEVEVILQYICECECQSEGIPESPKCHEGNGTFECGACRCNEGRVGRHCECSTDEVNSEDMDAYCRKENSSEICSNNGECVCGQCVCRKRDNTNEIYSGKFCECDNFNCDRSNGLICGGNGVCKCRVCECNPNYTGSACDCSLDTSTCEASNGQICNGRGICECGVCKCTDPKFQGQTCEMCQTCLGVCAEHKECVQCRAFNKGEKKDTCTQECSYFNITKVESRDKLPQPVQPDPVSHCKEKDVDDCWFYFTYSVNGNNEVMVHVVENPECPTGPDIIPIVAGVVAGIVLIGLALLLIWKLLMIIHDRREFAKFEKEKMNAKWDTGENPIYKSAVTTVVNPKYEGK
Chain of Integrin beta-1 (Homo sapiens) + Integrin alpha-4 (Homo sapiens) (P13612 whole entry, looked up): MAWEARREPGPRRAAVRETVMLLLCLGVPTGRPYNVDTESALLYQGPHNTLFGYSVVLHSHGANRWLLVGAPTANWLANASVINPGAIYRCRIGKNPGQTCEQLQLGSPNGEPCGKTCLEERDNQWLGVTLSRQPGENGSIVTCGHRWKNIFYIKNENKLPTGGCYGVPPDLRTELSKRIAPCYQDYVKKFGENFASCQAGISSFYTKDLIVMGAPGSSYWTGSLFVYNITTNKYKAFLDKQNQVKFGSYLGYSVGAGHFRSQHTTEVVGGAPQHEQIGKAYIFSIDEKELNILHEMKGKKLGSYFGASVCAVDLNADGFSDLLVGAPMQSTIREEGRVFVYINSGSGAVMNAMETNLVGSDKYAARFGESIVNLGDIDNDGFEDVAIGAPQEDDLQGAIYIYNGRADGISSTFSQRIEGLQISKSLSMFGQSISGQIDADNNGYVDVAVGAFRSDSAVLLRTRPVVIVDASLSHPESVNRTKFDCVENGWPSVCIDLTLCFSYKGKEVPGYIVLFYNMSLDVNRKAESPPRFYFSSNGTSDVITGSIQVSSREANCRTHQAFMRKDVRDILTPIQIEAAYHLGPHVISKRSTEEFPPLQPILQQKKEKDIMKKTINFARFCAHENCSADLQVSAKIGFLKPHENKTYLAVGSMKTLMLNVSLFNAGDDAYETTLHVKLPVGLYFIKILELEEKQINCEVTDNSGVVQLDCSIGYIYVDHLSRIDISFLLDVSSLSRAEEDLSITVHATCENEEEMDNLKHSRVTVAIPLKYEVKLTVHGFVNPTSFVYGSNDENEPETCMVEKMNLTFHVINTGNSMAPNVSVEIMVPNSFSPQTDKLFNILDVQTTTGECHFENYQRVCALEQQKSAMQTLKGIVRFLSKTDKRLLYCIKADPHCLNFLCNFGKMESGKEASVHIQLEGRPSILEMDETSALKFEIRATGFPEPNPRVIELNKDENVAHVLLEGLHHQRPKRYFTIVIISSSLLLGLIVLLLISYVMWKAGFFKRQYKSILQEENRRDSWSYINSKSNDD
Chain of Beta-adrenergic receptor kinase 1 (Homo sapiens) (P25098 whole entry, looked up): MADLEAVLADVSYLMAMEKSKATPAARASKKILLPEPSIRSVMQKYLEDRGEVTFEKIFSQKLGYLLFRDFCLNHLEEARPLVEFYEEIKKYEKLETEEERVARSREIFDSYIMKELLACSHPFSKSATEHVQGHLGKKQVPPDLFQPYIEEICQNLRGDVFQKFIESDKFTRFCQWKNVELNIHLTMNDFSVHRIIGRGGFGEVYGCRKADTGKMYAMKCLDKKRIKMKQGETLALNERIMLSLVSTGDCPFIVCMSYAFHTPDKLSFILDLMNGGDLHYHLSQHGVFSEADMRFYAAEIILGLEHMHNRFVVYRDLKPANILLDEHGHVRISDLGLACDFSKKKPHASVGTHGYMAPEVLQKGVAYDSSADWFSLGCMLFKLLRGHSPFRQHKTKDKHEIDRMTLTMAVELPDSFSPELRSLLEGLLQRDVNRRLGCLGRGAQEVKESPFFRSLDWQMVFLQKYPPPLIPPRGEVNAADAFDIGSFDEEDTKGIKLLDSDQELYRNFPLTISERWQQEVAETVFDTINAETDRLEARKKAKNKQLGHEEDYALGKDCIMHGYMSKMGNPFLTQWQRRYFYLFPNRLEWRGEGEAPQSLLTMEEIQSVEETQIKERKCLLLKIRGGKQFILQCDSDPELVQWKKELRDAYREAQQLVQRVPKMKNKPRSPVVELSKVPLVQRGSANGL

A word on the inhibition: it is the relative decrease from the control value, in per cent. On to `CC1(C)CC(=O)c2cnc(NC(=O)C3CCCC3)nc2C1`, for which the percent of DMSO control GFP in assay [1] was 105% (inactive). In addition, the GFP response vs DMSO in [2] was 96.2% (inactive); in assay [4], 80.8% (inactive). The percent response of DMSO control in [3] is 109% (inactive). Further, the GFP response, % of DMSO in [5] was 96.5% (inactive). Besides, the double positive events in assay [6] was 61%. Also, in [6], the vesicle binding response is 442% (inactive). Further, the inhibition was 4.73% (inactive) in [7], -7.26% (inactive) in assay [11] and -50% (inactive) in [15]. In addition, the superoxide response (% of plate) in [8] is 95.1% (inactive). Also, the aptamer binding inhibition in assay [9] was 6% (inactive). The response in assay [10] was -15.9% (inactive); in assay [12], -0.99% (inactive). Also, the binding (% of control) in assay [13] was 96.1% (inactive). Besides, the efflux inhibition (fraction of control) in assay [14] is 0.36 (inactive). Besides, the differentiation response in assay [16] was 10% (inactive).

For `COC(=O)[C@H]1[C@H]2C[C@@H]3c4[nH]c5cc(OC)ccc5c4CCN3C[C@H]2C[C@@H](OC(=O)c2ccc(N)cc2)[C@@H]1OC`, the percent of DMSO control GFP in assay [1] is 105% (inactive). For the same compound, the GFP response vs DMSO in assay [2] was 98.3% (inactive); in assay [4], 94% (inactive). The percent response of DMSO control in [3] was 111% (inactive). For the same compound, the GFP response, % of DMSO in assay [5] is 102% (inactive). Also, in assay [6], the double positive events worked out at 64.5%. For the same compound, the vesicle binding response in [6] was 828% (inactive). The inhibition is -393% (inactive) in assay [7], -1.6% (inactive) in assay [11] and -53% (inactive) in [15]. Besides, the superoxide response (% of plate) in assay [8] is 97% (inactive). Moreover, the aptamer binding inhibition in assay [9] was 3% (inactive). The figures for the response in assay [10] and in [12] were -18.1% (inactive) and -2.37% (inactive), respectively. In assay [13], the binding (% of control) is 104% (inactive). Moreover, the efflux inhibition (fraction of control) in assay [14] is -0.17 (inactive). The differentiation response in assay [16] is 0.24% (inactive).

On to `O=C1c2ccccc2C2(c3ccccc3)NCCN12` (stereo not drawn), for which the percent of DMSO control GFP in assay [1] is 101% (inactive). For the same compound, the values for the GFP response vs DMSO in assay [2] and in [4] were 102% (inactive) and 95.9% (inactive), respectively. Moreover, the percent response of DMSO control in assay [3] is 109% (inactive). In assay [5], the GFP response, % of DMSO was 99.8% (inactive). In assay [6], this compound came in with a double positive events of 59.5%. For the same compound, in [6], the vesicle binding response is 122% (inactive). The values for the inhibition in assay [7], in assay [11] and in assay [15] were -14.5% (inactive), 6.52% (inactive) and 3% (inactive), respectively. For the same compound, in assay [8], the superoxide response (% of plate) was 92.9% (inactive). Besides, the aptamer binding inhibition in [9] is 0% (inactive). In addition, the results for the response in [10] and in assay [12] were -0.82% (inactive) and 11.8% (inactive), respectively. For the same compound, in assay [13], the binding (% of control) was 104% (inactive). In addition, the efflux inhibition (fraction of control) in [14] is -0.19 (inactive). For the same compound, in assay [16], the differentiation response was -14.8% (inactive).

Turning to `COc1ccc(OC)c(NC2=C(Cl)C(=O)N(Cc3ccccc3)C2=O)c1`, the percent of DMSO control GFP in assay [1] was 104% (inactive). Moreover, the figures for the GFP response vs DMSO in assay [2] and in [4] were 105% (inactive) and 103% (inactive), respectively. Besides, in assay [3], the percent response of DMSO control is 103% (inactive). Further, in assay [5], the GFP response, % of DMSO was 99.8% (inactive). In assay [6], this compound gave a double positive events of 59.3%. In assay [6], the vesicle binding response was 98% (inactive). For the same compound, the values for the inhibition in [7], in [11] and in assay [15] were 4.27% (inactive), 5.66% (inactive) and 0% (inactive), respectively. Besides, the superoxide response (% of plate) in assay [8] was 99.4% (inactive). Moreover, the aptamer binding inhibition in [9] is 0% (inactive). The response in [10] is 3% (inactive); in [12], 2.16% (inactive). Also, the binding (% of control) in assay [13] is 107% (inactive). The efflux inhibition (fraction of control) in assay [14] was -0.075 (inactive). In [16], the differentiation response is -11.9% (inactive).
